# HT1080NT lethal – kills 2HG-producing HT-1080-NT fibrosarcoma cells | Potency, µM (doses to about 46.1 µM), inactives show at the top dose activity, negative = less viability, most hits filed as cytotoxic | HT-1080-NT fibrosarcoma viability, CellTiter-Glo ATP luminescence, 48 h | 1.6% of 360,000 active;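 further: NT is the 2HG producing partner of a matched IDH1 knockdown line; potency means the concentration at half of the fitted maximal effect; 0% = DMSO-treated cells and -100% = media-only wells without cells; nearly all actives have a fitted effect of over 55% in size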
#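 Toxicity toward the 2HG-producing NT line was scored as %Activity, normalised to DMSO and no-cell wells, from CellTiter-Glo luminescence after 48 hours' treatment.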
# TDP1 cell noCPT – qHTS for Inhibitors of human tyrosyl-DNA phosphodiesterase 1 (TDP1): qHTS in cells in absence of CPT; 15% of 420,000 active; DT40 Tdp1-/- hTDP1 cells, no CPT, ATP luminescence, 48 h; Potency, µM (titrated, usually from 46.2 µM), for the others: top-dose activity change, negative = growth inhibition, usual class: inhibitors; further: potency means the concentration at half of the fitted maximal effect; nearly all actives have a fitted effect of over 55% in size
#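 Growth kinetics read by CellTiter-Glo luminescence after ≥48 hr at 37 °C. Cells: DT40 Tdp1-/- stably carrying human TDP1, 400 per well, compound exposure in the absence of CPT (DMSO vehicle).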
# HT1080 IDH1KD tx – toxicity to HT-1080 IDH1 knockdown cells (counter line); HT-1080 IDH1 knockdown viability, ATP luminescence, 48 h; Potency, µM (titrated, usually from 46.1 µM), inactives show at the top dose activity, negative = toxicity, actives largely listed as cytotoxic; 2% of 360,000 active; AID 686971;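 further: potency means the concentration at half of the fitted maximal effect; 0% = DMSO wells and -100% = cell-free medium wells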
#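 Knockdown cells (IDH1KD HT-1080) received compounds 2 h after plating at 750 cells/well and were kept 48 h at 37 °C in 5% FBS RPMI. A CellTiter-Glo luminescence read gave % activity for curve fitting.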
# TDP1 cell CPT – DT40-hTDP1 cell growth loss with CPT. chicken DT40 Tdp1-/-;hTDP1 cells + 20 nM CPT, ATP luminescence, 48 h. 12% of 420,000 active. AID 686979. Potency, µM (titrated, usually from 46.2 µM), for inactives: at the top dose activity change, negative = growth inhibition, actives largely listed as inhibitors; further: potency means the concentration at half of the fitted maximal effect; nearly all actives have a fitted effect of over 55% in size
#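 Chicken DT40 Tdp1-/- cells complemented with human TDP1, 400 cells/well, exposed to compounds plus 20 nM camptothecin for at least 48 h at 37 C; viability read as ATP content by CellTiter-Glo luminescence.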
# IL-1B inflam inh – inflammasome signaling inhibition, IL-1 beta readout | THP-1 LPS/ATP IL-1B secretion, AlphaLISA, 16 h; active compounds read low | activity change, % at 57.5 µM | 4.7% of 360,000 active | AID 743279; in the data active means activity change below about -50%; inconclusive means mostly about -30% to -49%
#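 Secreted IL-1B measured by AlphaLISA bead assay after 16 h compound exposure of THP-1 cells; compounds (final up to 57.5 uM) added 1 h before LPS (250 ng/mL) and ATP (1.25 mM) stimulation; lower signal means less secretion.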
# * marks the source's active call; other numbers are inactive results; ? = inconclusive; / = no result given; [ ] = remark or other dose. An excerpt weighted towards active compounds, which were near 19% of everything screened. Unless noted, the call rests on the fitted dose curve; in most records, active means well fitted curve in the direction sought with a large enough effect; inconclusive means small, poorly fitted or top-dose-only effect, or another doubt; inactive means no such curve, though single readings can be large; an effect the other way counts as inactive or inconclusive. Unless noted, on the % scale 0 is the no-effect control and ±100 the full control effect.
SMILES,HT1080NT lethal,TDP1 cell noCPT,HT1080 IDH1KD tx,TDP1 cell CPT,IL-1B inflam inh
Cc1cc(Oc2ccccc2)nc(-c2ccccc2O)n1,-3%,-19%,-5%,-12%,8
CCOC(=O)C1CCN(C(=O)Cn2nc(CC)n3c(cc4sccc43)c2=O)CC1,/,18µM*,/,?,/
Cc1cc(NC(=O)c2cnn(-c3ccccc3)c2-n2cccc2)ccc1Br,/,?,/,18µM*,/
CCC1CCCCN1CCCNC(=O)C1CCC(CNS(=O)(=O)c2c(C)cc(C)cc2C)CC1 (centres undefined),?,?,?,29µM*,-20
Cc1ccc(NS(=O)(=O)c2ccc3c(c2)CC(=O)N3)cc1F,3%,4%,0%,-5%,6
COCCN1C(=O)N(c2cccc(C)c2)C(=O)C1CC(=O)Nc1ccc(OC)cc1 (centres undefined),-1%,13%,2%,-18%,0
CC(C)c1ccc(NC(=O)c2cc(S(=O)(=O)N3CCCCC3)cn2C)cc1,/,-13%,/,-15%,/
COc1ccc2[nH]cc(C(=O)CCl)c2c1,5.8µM*,4.1µM*,7.3µM*,3.3µM*,-96*
Cc1cc(=O)n2[nH]c(-c3ccc(F)cc3)cc2n1,5%,13µM*,22%,?,-5
Cc1oc(-c2ccccc2F)nc1CSCC(=O)N1CCN(c2ccccc2)CC1,/,9.2µM*,/,21µM*,/
Cc1ccc(-c2ccc(=O)n(CC(=O)Nc3ccc(C(C)C)cc3)n2)cc1,/,-28%,/,-7%,/
CC(C)[C@H](NS(=O)(=O)c1ccc2c(c1)OCCO2)C(=O)OCC(=O)Nc1cc(Cl)ccc1Cl,-7%,29µM*,-4%,?,30
COc1cccc(N(C(=O)c2nc3nccc(C)n3n2)c2nc3ccccc3s2)c1,?,?,?,?,-92*
O=C(Cn1cnc2nc3c(cc2c1=O)CCCC3)Nc1ccc(F)cc1Cl,/,-14%,/,2%,/
COc1ccc(CCN2C(=O)COc3ccccc3C2C(=O)Nc2c(C)cccc2C)cc1OC (centres undefined),9%,-30%,9%,-1%,32
O=[N+]([O-])c1ccc(NN=Cc2ccc3c(c2)OCO3)nc1,8%,?,24%,-4%,-16
COc1ccccc1CNC(=O)c1cc(-c2ccncc2)nc2c(Cl)cccc12,-3%,?,-1%,?,-15
Cc1csc(=O)n1CC(=O)OCC(=O)NNC(=O)c1ccc(Cl)cc1,3%,7%,7%,20%,1
Cc1nn2c(-c3ccco3)nnc2c2ccccc12,-10%,21µM*,-18%,?,-9
CCCC(=O)N(c1ccc2oc(=O)sc2c1)S(=O)(=O)c1ccccc1,?,21µM*,-22%,?,-5
CCS(=O)(=O)c1ccc2oc(Nc3ccc(OC)c(OC)c3)nc2c1,0%,-26%,5%,-7%,-20
COc1ccc(-n2nc(C(N)=O)nc2-c2ccccc2)cc1,0%,2%,-7%,13%,14
COc1cc(OC)c(C2CC(=O)Nc3ccc4ccccc4c32)cc1OC (centres undefined),/,?,/,-23%,/
COc1ccc(CCNC(=O)CN(Cc2ccc(Cl)cc2)S(C)(=O)=O)cc1,2%,?,-1%,-21%,-2
CCCSc1ncc(Cl)c(C(=O)Nc2sc3c(c2C(=O)OC)CCCC3)n1,/,17%,/,5%,/
SMILES,HT1080NT lethal,TDP1 cell noCPT,HT1080 IDH1KD tx,TDP1 cell CPT,IL-1B inflam inh
CC(C)=CCC12Oc3cc(O)ccc3C1(O)Oc1cc3c(c(O)c1C2=O)C=CC(C)(C)O3 (centres undefined),-27%,?,-15%,26µM*,-1
CC(NC(=O)CN1CCOCC1)c1ccc(F)cc1 (centres undefined),-1%,8%,14%,-18%,-8
O=C(CCn1nc(-c2ccc(Cl)cc2)ccc1=O)N1CCN(c2ccc(F)cc2)CC1,-11%,21µM*,-6%,?,?
CCCC(=O)n1nc(-c2ccco2)nc1NCc1ccccc1Cl,/,-1%,/,-26%,/
O=C(Nc1cc(S(=O)(=O)N2CCCCC2)ccc1Cl)C1=NN(c2ccccc2)C(=O)CC1,5%,8.2µM*,1%,?,82
CCCCCCCCN1[C@@H](CC(=O)OCC)c2ccc(C(F)(F)F)cc2S1(=O)=O,-6%,26µM*,-18%,13µM*,4
CCc1nnc(N/N=C/c2cccs2)n1N,-10%,?,-16%,26µM*,0
Cc1cc(/C=C2/C(=O)NN(c3ccccc3)C2=O)c(C)n1-c1ccc(O)cc1,-17%,18µM*,?,?,-29
COc1ccc(OC)c(/C=N/NC(=O)C(=O)N2CCCCCC2)c1,2%,-14%,0%,-17%,24
CSc1cccc(NC(=S)N2CCC(N(C)C3CCCCC3C)CC2)c1 (centres undefined),1%,?,-5%,10%,-69*
Cc1ccccc1Cn1c(CCCNC(=O)C2CCCCC2)nc2ccccc21,/,15µM*,/,18µM*,/
CC#CCN1c2ccccc2[C@]23C[C@@H](C(=O)OC)N(C(=O)c4ccco4)C2=NC(C(=O)OC)=C(C(=O)OC)[C@H]13,-3%,?,-1%,?,14
Cc1cccc(C)c1NC(=O)CNC(=O)c1ccc2c(c1)NC(=O)CS2,-5%,6%,-1%,8%,15
CCOc1cc(N2CCOCC2)c(OCC)cc1NC(=O)c1cccc(N(C)C)c1,-9%,21µM*,-12%,?,-3
Cc1cccc(CCNC(=O)c2ccc3c(c2)nc2n3CCCCC2)c1,/,?,/,21µM*,/
CC(C)OCCCn1c(-c2ccco2)nc2nc3ccccc3nc21,?,23µM*,?,?,-17
c1ccc(-c2cc(-c3ccncc3)nc3ccc4ccccc4c23)cc1,?,?,-30%,?,-25
CCOC(=O)c1c(C)[nH]c(C)c1S(=O)(=O)NCC(=O)NCc1cccc(Br)c1,/,-23%,/,-22%,/
O=C(CN1C(=O)c2cccc3cccc1c23)N1CCN(Cc2ccc3c(c2)OCO3)CC1,-11%,21µM*,-6%[9.24 µM],?,-16
Cc1ccc(OCC(=O)Nc2ccccc2C(=O)N2CCCCC2)cc1,-12%,-25%,-10%,-27%,7
CN(C)S(=O)(=O)Oc1cccc(C(=O)Nc2cccc(Cl)c2)c1,-17%,18µM*,?,15µM*,-56*

# Screens (PubChem)
